The results in this text go back to the supplement of paper PMC11172423.

Unmarked numbers belong to inactive results.

For the experiment, the system named is Falciformispora senegalensis CBS197.79. The experiment in a line: growth relative to untreated control; higher = less inhibition, active = 20 or less. The note with it: 100 µM. An outline of the steps:
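Viability readout used either MTS (2 h, 490 nm) or resazurin (600 nm). Before this, hyphal fragments of M. mycetomatis MM55 or F. senegalensis CBS197.79 in colourless RPMI 1640 with L-glutamine and MOPS (68–72% transmission at 660 nm) had been exposed in 96-well plates to compound at 100 or 25 µM for 7 days at 37 °C. Growth denotes metabolic activity relative to the untreated growth control, with a medium-plus-dye blank subtracted from both.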
`CCN1CCC(c2cc(C)c3nc(-c4cc5c(C)nc(C)cn5n4)cc(=O)n3c2)CC1`: the growth is 107%.
In the case of `CC(C)C[C@H](NC(=O)[C@H](Cc1ccccc1)NC(=O)c1cnccn1)B(O)O`, the growth was 93.7%.
For `NC(=O)c1ncn([C@@H]2O[C@H](CO)[C@@H](O)[C@H]2O)n1` the value was 102%.
For `CCN(CC)CCNc1nc(Nc2cccc(OC)c2)c2cnn(-c3ccccc3)c2n1` the value was 17.5% (active).
As for `CS(=O)(=O)c1ccc(-c2cnn3c2NC(c2cccc(S(=O)(=O)C4CC4)c2)CC3)cc1` (stereo unspecified), the growth is 88.1%.
For `COc1cccc2c1CCCC2CCCN1CCN(C2CCCCC2)CC1` (stereo unspecified) the value was 103%.
Regarding `Cc1cccnc1-c1noc(-c2ccccc2)n1`, the growth was 98%.
Turning to `Cn1nc(C(=O)Nc2ccc(F)c(Cl)c2)c2c1-c1ccccc1S(=O)(=O)C2`, the growth is 117%.
`Nc1nc(S)c2[nH]cnc2n1`: the growth was 103%.
For `CN(C)CCCN1C(=O)c2[nH]nc(-c3ccc(Cl)cc3O)c2C1c1ccc(Cl)cc1` (stereo unspecified) the value was 25.4%; for `COc1ccc(-c2nn3c(-c4ccco4)nnc3s2)cc1OC`, 96%.
`C[C@@H]1CS/C(=N\NC(=O)C(=O)[C@@H](NC(=O)C2CCCCCC2)C2CCOCC2)N1C`: the growth is 98.8%.
On to `O=C(Nc1ncccc1O)c1ccc(S(=O)(=O)NCCc2cccs2)cc1`, for which the growth is 88.7%.
On to `C[C@@H](c1nc(-c2ccc(C#N)cc2)cs1)[C@](O)(Cn1cncn1)c1ccc(F)cc1F`, for which the growth was 52.3%.
For `CCSc1ccc2c(c1)N(CCCN1CCN(C)CC1)c1ccccc1S2` the value was 11.7% (active).
For `Cc1cccnc1Nc1cn2cc(-c3cccc(OCC(F)(F)F)n3)ccc2n1` the value was 86.9%; for `Cc1cc2c(cc1Cl)N(C(=O)Nc1cc(F)cc(-c3cncnc3)c1)CC2`, 101%; for `Cc1cccnc1Nc1cn2cc(-c3ccnc(OC(C)C)n3)ccc2n1`, 91%.
As to `C[C@H](NC(=O)c1cc2c(F)cccc2[nH]1)c1ccccc1`, the growth was 68.4%.
For `CCOC(=O)NCCOc1cnn(Cc2ccccc2)c(=O)c1` the value was 101%; for `CC(C)(C)[S@@](=O)N1Cc2cc(C(=O)NCCc3ccncc3)nc(-c3cccc(-c4ccccc4)c3)c2[C@H]1CCO`, 102%; for `CN(C)CCCN1c2ccccc2Sc2ccc(Cl)cc21`, 7.45% (active).
On to `CC(C)Nc1ncc2nc(Nc3cc(F)cc(Cl)c3)n(C3CCNCC3)c2n1`, for which the growth is 99.6%.
Turning to `Oc1ccccc1CCNC1CCc2ccc(F)cc21` (stereo unspecified), the growth was 115%.
With `Nc1nc(NC2CC2)c2ncn([C@H]3C=C[C@@H](CO)C3)c2n1`, the growth was 107%.
With `CCCCc1nc(Cl)c(CO)n1Cc1ccc(-c2ccccc2-c2nn[nH]n2)cc1`, the growth is 105%.
For `C[C@H]1c2cccc(O)c2C(=O)C2=C(O)[C@]3(O)C(O)=C(C(N)=O)C(=O)[C@@H](N(C)C)[C@@H]3[C@@H](O)[C@@H]21` the value was 108%.
In the case of `CCC(CC)COC(=O)[C@H](C)NP(=O)(OC[C@H]1O[C@@](C#N)(c2ccc3c(N)ncnn23)[C@H](O)[C@@H]1O)Oc1ccccc1` (stereo partly specified), the growth is 96.3%.
Next, `COC(=O)N[C@H](C(=O)N1CCC[C@H]1c1ncc(-c2ccc(-c3ccc(-c4cnc([C@@H]5CCCN5C(=O)[C@@H](NC(=O)OC)C(C)C)[nH]4)cc3)cc2)[nH]1)C(C)C`: 99.8%.
For the molecule `CC(C)CC(NCCc1ccccc1O)c1ccccn1` (stereo unspecified), the growth is 78.8%.
Consider `CC(C)(C)c1nc(-c2cccc(NS(=O)(=O)c3c(F)cccc3F)c2F)c(-c2ccnc(N)n2)s1`, for which the growth is 104%.
On to `COc1ccc2c(O[C@@H]3C[C@H]4C(=O)N[C@]5(C(=O)NS(=O)(=O)C6CC6)C[C@H]5/C=C\CCCCN(C)C(=O)[C@@H]4C3)cc(-c3nc(C(C)C)cs3)nc2c1C`, for which the growth was 100%.
Take `CC[C@@H]([C@H](C)O)n1ncn(-c2ccc(N3CCN(c4ccc(OC[C@@H]5CO[C@@](Cn6cncn6)(c6ccc(F)cc6F)C5)cc4)CC3)cc2)c1=O`: the growth is 24.1%.
As for `CCN1C(=O)N(CCC(C)C)C2(CCN(Cc3cc(O)cc(Cl)c3)CC2)C1=O`, the growth is 92.9%.
Next, `O=S(=O)(NCC1(O)CCOc2ccccc21)c1ccccc1F` (stereo unspecified): 113%; `CC[C@H](C)[C@H]1O[C@]2(CC[C@@H]1C)C[C@@H]1C[C@@H](C/C=C(\C)[C@@H](O[C@H]3C[C@H](OC)[C@@H](O[C@H]4C[C@H](OC)[C@@H](O)[C@H](C)O4)[C@H](C)O3)[C@@H](C)/C=C/C=C3\CO[C@@H]4[C@H](O)C(C)=C[C@@H](C(=O)O1)[C@]34O)O2`: 106%.
